# In PubChem BioAssay:
# For part of these data: Results with a measured potency or affinity are listed apart. Activity calls are given as the source filed them.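 The calls were made as follows, unless noted: active = primary screen activator hit with a dose response curve and TRPC4 channel activation at any tested dose; inactive = no activation, no dose response, or not a primary hit.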
# Experiments:
# [1] = test system: TRPC4 beta (transient receptor potential cation channel C4), mouse; test: activators of mouse TRPC4 channel, confirmation, cell-based, Fluo4 calcium, HEK293 TRPC4beta/mu-opioid, duplicates, 10 µM (AID 2426;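 active = fluorescence ratio normalized to control raised more than 50% in primary screen plus both repeat runs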); conditions: Fluo4 calcium fluorescence, at 10 µM; stronger effect = higher value
# [2] = test system: transient receptor potential cation channel C4 beta (TRPC4), mouse; test: activators of mouse TRPC4 channel, confirmation, cell-based, second round, Fluo4, HEK293 TRPC4beta/mu-opioid, 1 µM (AID 2461;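 active = primary screen active and over 50% activation in each of two duplicate runs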); conditions: Fluo4 calcium fluorescence, at 1 µM; stronger effect = higher value
# [3] = test system: TRPC4 (transient receptor potential cation channel C4 beta), mouse; test: positive allosteric modulators of mouse TRPC4, confirmation, cell-based, second round, Fluo-4, HEK293 TRPC4beta/mu-opioid, 1 µM (AID 2554;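 active = primary screen hit whose fluorescence ratio, in both repeats, exceeds the weak agonist control mean by 3 SD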); conditions: DAMGO EC20, Fluo-4 calcium flux, at 1 µM; stronger effect = higher value
# [4] = test system: TRPC4 beta (transient receptor potential cation channel C4), mouse; test: positive allosteric modulators of mouse TRPC4, confirmation, cell-based, Fluo-4, HEK293 TRPC4beta/mu-opioid (AID 2555;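 active = primary screen hit whose calcium fluorescence ratio, in both repeats, exceeds the weak agonist control mean by 3 SD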); conditions: DAMGO EC20, Fluo-4 calcium flux, at 10 µM; stronger effect = higher value
# [5] = molecular target: Short transient receptor potential channel 4 (Mus musculus) (UniProt Q9QUQ5); test: inhibitors of mouse TRPC4 channel, confirmation, cell-based, Fluo4, HEK293 TRPC4beta/mu-opioid (AID 2636;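 active = calcium signal cut by more than 3 SD below the full-agonist control yet still positive, in both repeats and the earlier primary screen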); conditions: DAMGO, Fluo4 calcium flux, at 10 µM; stronger effect = higher value
# Sequence of Short transient receptor potential channel 4 (Mus musculus) (Q9QUQ5 whole entry, looked up): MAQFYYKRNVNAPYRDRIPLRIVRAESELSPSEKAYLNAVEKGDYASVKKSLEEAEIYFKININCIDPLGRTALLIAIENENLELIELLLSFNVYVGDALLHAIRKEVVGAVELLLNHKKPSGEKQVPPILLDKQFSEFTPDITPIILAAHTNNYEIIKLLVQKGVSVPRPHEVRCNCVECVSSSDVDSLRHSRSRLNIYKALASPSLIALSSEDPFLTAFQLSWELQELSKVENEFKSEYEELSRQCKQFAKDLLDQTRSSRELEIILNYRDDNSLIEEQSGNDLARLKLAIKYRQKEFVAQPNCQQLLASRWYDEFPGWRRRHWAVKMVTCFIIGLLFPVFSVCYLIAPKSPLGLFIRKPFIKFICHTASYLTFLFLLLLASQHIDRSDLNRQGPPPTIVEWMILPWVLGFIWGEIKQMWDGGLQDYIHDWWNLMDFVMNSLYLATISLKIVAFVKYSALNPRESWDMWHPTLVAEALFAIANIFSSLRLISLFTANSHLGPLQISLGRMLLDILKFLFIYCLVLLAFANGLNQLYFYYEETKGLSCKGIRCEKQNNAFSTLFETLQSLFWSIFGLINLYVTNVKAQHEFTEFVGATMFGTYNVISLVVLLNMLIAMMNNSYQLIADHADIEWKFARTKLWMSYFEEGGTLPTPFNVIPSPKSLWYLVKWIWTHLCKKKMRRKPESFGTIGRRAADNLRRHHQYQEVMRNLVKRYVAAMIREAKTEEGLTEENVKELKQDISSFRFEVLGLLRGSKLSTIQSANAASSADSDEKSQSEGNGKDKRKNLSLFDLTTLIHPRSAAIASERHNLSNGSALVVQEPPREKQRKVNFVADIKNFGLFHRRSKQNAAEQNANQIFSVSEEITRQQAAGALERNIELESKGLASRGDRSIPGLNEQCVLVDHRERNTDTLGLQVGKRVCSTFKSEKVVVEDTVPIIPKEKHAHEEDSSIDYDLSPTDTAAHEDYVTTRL
# [6] = molecular target: Short transient receptor potential channel 4 (Mus musculus) (UniProt Q9QUQ5); test: inhibitors of mouse TRPC4 channel, confirmation, cell-based, second round, Fluo4, HEK293 TRPC4beta/mu-opioid, 1 µM (AID 2637;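 active = calcium signal ratio cut to more than 3 SD under the fully stimulated control mean yet still positive, in both repeats and the primary screen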;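 as to inhibition: percent of integrated ratio relative to wells lacking test compound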); conditions: Fluo4 calcium flux, DAMGO, at 1 µM; stronger effect = higher value
# [7] = molecular target: Short transient receptor potential channel 4 (Mus musculus) (UniProt Q9QUQ5); test: mouse TRPC4 channel activators, dose response, cell-based, HEK293 TRPC4/mu-opioid, Fluo-4 calcium (AID 434937)
# [8] = molecular target: Short transient receptor potential channel 4 (Mus musculus) (UniProt Q9QUQ5); test: TRPC4 positive allosteric modulators, dose response, cell-based, HEK293 TRPC4/mu-opioid, Fluo-4 calcium, EC20 DAMGO (AID 434941;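 active = earlier screen potentiator hit that boosts the TRPC4 ion channel at some dose, with a dose response; inactive = no potentiation, no dose response, or not a prior hit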;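 also: calcium entry triggered by an EC20 dose of DAMGO at the co-expressed mu-opioid receptor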)
# [9] = molecular target: Short transient receptor potential channel 6 (Mus musculus) (UniProt Q61143); test: inhibition of mouse TRPC6 channel, confirmation, selectivity assay for TRPC4 inhibitor project, cell-based, HEK293, membrane potential dye, duplicate (AID 434948;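 active = active in primary screen and both duplicates, each dropping signal beyond three positive-control SD with fluorescence still positive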); conditions: HEK293 TRPC6, membrane potential dye fluorescence, at 10 µM, stimulated with maximal-effect acetylcholine; stronger effect = higher value
# Sequence of Short transient receptor potential channel 6 (Mus musculus) (Q61143 whole entry, looked up): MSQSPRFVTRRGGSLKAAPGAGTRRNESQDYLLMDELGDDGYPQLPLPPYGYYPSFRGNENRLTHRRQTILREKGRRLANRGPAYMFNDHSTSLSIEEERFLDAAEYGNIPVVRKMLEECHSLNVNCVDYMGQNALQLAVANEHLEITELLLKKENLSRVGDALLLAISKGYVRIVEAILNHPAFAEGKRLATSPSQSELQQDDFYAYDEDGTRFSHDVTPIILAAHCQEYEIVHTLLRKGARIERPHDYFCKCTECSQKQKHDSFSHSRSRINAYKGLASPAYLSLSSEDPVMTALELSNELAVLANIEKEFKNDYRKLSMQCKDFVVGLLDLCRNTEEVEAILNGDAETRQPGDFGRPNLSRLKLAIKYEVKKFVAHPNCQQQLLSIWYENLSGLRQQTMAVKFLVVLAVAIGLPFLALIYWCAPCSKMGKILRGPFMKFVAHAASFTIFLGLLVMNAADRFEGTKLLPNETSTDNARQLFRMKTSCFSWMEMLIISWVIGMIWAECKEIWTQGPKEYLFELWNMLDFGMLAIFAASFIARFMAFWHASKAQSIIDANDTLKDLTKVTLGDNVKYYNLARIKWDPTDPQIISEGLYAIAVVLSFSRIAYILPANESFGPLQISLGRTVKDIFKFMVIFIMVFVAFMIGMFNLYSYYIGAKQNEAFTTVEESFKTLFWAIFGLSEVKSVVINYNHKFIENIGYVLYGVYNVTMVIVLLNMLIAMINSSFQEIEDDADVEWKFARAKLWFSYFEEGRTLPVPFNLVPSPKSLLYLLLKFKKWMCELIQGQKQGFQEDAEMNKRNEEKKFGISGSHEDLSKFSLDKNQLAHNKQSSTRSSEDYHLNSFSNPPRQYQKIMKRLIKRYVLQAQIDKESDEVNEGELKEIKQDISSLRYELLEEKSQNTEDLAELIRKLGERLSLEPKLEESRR
# [10] = molecular target: Short transient receptor potential channel 6 (Mus musculus) (UniProt Q61143); test: activation of mouse TRPC6 channel, confirmation, selectivity assay for TRPC4 activator project, cell-based, HEK293, membrane potential dye, duplicate (AID 434950;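 active = membrane potential signal rise above negative control mean plus 3 SD in both duplicates, also active in the earlier TRPC4 screen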); conditions: HEK293 TRPC6, membrane potential fluorescence, at 10 µM; stronger effect = higher value
# [11] = molecular target: Short transient receptor potential channel 6 (Mus musculus) (UniProt Q61143); test: TRPC6 potentiation by TRPC4 potentiator hits, confirmation, selectivity assay for TRPC4 potentiator project, HEK293 cells, membrane potential dye, duplicate (AID 434952;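 active = compound raising the membrane signal above positive-control mean plus 3 SD in both repeats, and a primary screen hit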); conditions: HEK293 TRPC6, membrane potential dye fluorescence, at 10 µM, maximal acetylcholine added after compound; stronger effect = higher value
# [12] = molecular target: Short transient receptor potential channel 4 (Mus musculus) (UniProt Q9QUQ5); test: calcium flux activators in TRPC4/5HT1a cells, counter-screen for TRPC4 activator project, cell-based, second counter screen, HEK293 TRPC4/5HT1a, Fluo-4 (AID 434977;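 active = calcium signal rise above buffer-control mean plus 5 SD in both duplicates, and also a hit in the primary screen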;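 as to activation: plate controls were assay buffer for no effect and maximal serotonin response for full effect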); conditions: Fluo-4 calcium flux, at 10 µM; stronger effect = higher value
# [13] = calcium flux inhibitors in TRPC4/5HT1a cells, confirmation, counter-screen for TRPC4 inhibitor project, cell-based, second counter screen, HEK293 TRPC4/5HT1a, Fluo-4 (AID 434978;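 active = primary screen active whose calcium signal fell more than 3 SD beyond the full-serotonin control mean in both duplicate plates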;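 as to outcome: serotonin given first at submaximal then at maximal dose after compound preincubation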); conditions: Fluo-4 calcium flux, at 10 µM, serotonin added to trigger calcium flux; stronger effect = higher value
# [14] = test system: TRPC4 (mouse), co-expressed with 5HT1a in HEK293; test: calcium flux potentiators in TRPC4/5HT1a cells, confirmation, counter-screen for TRPC4 potentiator project, cell-based, second counter screen, HEK293 TRPC4/5HT1a, Fluo-4 (AID 434979;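 active = signal rise over 3 SD above mean of control wells given weak agonist, in both repeats and first screen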); conditions: Fluo-4 calcium flux, at 10 µM, serotonin added at its EC20 dose; stronger effect = higher value
# [15] = calcium flux activation in mu-opioid HEK293 cells, confirmation, counter-screen for TRPC4 activator project, cell-based, HEK293 mu-opioid receptor line (AID 449723;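 active = hit in primary screen, with calcium signal over 5 SD above buffer well mean in both duplicates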;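 also: counter screen cells carry the mu-opioid receptor alone and lack TRPC4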); conditions: Fluo-4 calcium fluorescence, at 10 µM; stronger effect = higher value
# [16] = calcium flux enhancement in mu-opioid HEK293 cells, confirmation, counter-screen for TRPC4 allosteric potentiator project, cell-based, HEK293 mu-opioid receptor line (AID 449724;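 active = calcium signal rise more than 3 SD above the low-dose agonist control mean, in both duplicate plates and the primary screen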); conditions: Fluo-4 calcium flux, at 10 µM, compound added before EC20 DAMGO stimulus; stronger effect = higher value
# [17] = molecular target: Short transient receptor potential channel 4 (Mus musculus) (UniProt Q9QUQ5); test: mouse TRPC4 channel inhibitors, dose response, cell-based, HEK293 TRPC4/mu-opioid, Fluo-4 calcium (AID 434942;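 active = primary screen inhibitor hit that blocks the TRPC4 channel at some tested dose, yielding a dose curve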)
# [18] = thallium flux activation in parental CHO cells, counter-screen for KCNQ1 potentiator project (AID 493006;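 active = duplicate-averaged activation above buffer control mean plus 5 SD of those controls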;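 as to activation: fluorescence ratio of max minus min over baseline after K+ and Tl+ depolarization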); conditions: parental CHO-K1 cells, FluxOR thallium flux, at 10 µM; stronger effect = higher value
# [19] = molecular target: Potassium voltage-gated channel subfamily KQT member 1 (Homo sapiens) (UniProt P51787); test: KCNQ1 potassium channel potentiators, confirmation, FluxOR thallium flux, CHO cells, duplicates (AID 493007;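 active = potentiation averaged over duplicate wells exceeding buffer-only control mean by more than 3 SD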;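 also: 0% = buffer-only wells and 100% = R-L3 activator control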); conditions: KCNQ1 cell line, FluxOR thallium flux fluorescence, at 10 µM; stronger effect = higher value, % of reference activator effect, buffer zero
# Sequence of Potassium voltage-gated channel subfamily KQT member 1 (Homo sapiens) (P51787 whole entry, looked up): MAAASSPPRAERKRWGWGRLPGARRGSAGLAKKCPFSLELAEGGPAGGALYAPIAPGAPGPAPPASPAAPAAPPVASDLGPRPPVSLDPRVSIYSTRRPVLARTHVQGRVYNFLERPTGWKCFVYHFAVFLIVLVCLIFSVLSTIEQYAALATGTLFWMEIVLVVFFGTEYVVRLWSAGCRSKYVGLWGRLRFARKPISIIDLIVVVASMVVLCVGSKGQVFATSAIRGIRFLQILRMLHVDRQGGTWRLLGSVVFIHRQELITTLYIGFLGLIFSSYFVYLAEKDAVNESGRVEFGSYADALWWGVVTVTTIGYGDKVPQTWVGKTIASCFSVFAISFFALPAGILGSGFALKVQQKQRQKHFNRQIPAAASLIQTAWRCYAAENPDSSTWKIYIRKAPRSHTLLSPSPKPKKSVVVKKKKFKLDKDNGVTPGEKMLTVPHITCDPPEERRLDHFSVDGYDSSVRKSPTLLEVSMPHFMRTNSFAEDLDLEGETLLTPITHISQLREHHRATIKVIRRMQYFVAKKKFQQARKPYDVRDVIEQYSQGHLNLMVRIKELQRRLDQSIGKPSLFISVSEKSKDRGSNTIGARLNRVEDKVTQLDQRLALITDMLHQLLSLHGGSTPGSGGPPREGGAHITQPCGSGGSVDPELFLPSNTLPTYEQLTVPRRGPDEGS
# [20] = molecular target: Potassium voltage-gated channel subfamily KQT member 2 (Rattus norvegicus) (UniProt O88943); test: rat KCNQ2 channel potentiation, selectivity assay for KCNQ1 potentiator project, KCNQ2-CHO-K1 cells (AID 493009;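 active = mean duplicate potentiation above the buffer control mean plus 5 SD of buffer wells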;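 also: assay conditions were tuned for KCNQ1 rather than KCNQ2 modulators; signal is max minus min fluorescence divided by baseline after thallium stimulus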); conditions: FluxOR thallium flux fluorescence, at 10 µM; stronger effect = higher value, scaled: buffer 0, activator control 100
# Sequence of Potassium voltage-gated channel subfamily KQT member 2 (Rattus norvegicus) (O88943 whole entry, looked up): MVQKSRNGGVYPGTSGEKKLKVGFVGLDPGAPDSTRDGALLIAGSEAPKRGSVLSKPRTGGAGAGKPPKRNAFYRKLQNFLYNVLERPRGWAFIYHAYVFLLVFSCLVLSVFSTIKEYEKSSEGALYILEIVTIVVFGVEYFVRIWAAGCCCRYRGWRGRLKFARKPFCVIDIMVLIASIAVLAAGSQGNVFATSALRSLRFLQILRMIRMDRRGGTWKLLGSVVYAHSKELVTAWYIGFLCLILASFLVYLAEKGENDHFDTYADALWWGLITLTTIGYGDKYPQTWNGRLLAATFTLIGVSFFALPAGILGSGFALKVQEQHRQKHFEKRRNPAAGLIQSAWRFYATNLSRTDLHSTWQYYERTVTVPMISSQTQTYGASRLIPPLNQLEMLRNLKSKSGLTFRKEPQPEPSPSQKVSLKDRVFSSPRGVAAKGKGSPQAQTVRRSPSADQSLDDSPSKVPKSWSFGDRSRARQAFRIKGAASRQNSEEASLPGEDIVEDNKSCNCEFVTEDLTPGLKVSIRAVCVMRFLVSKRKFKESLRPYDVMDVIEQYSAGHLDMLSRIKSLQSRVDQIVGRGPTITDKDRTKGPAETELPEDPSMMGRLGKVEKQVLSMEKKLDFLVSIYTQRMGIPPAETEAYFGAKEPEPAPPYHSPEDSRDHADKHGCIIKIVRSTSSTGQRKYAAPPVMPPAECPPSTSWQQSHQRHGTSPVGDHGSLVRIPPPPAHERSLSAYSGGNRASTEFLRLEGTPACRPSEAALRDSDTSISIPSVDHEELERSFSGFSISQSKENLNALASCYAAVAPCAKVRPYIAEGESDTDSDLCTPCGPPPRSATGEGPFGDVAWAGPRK
structure (smiles),measurement,setting,value
Cc1c(C(=O)NCC(c2ccco2)N(C)C)oc2c(Cl)cccc12 (stereo unspecified),outcome,[1],inactive
same,outcome,[2],inactive
same,outcome,[3],inactive
same,outcome,[4],inactive
same,inhibition,[5],94% (active)
same,inhibition,[6],70% (active)
same,outcome,[7],inactive
same,outcome,[8],inactive
same,outcome,[9],inactive
same,outcome,[10],inactive
same,outcome,[11],inactive
same,outcome,[12],inactive
same,outcome,[13],inactive
same,outcome,[14],inactive
same,outcome,[15],inactive
same,outcome,[16],inactive
Clc1ccccc1CSc1nc2ccncc2[nH]1,outcome,[1],inactive
same,outcome,[2],inactive
same,outcome,[3],inactive
same,outcome,[4],inactive
same,inhibition,[5],99% (active)
same,outcome,[6],inactive
same,outcome,[7],inactive
same,outcome,[8],inactive
same,outcome,[9],inactive
same,outcome,[10],inactive
same,outcome,[11],inactive
same,outcome,[12],inactive
same,outcome,[13],inactive
same,outcome,[14],inactive
same,outcome,[15],inactive
same,outcome,[16],inactive
CC(C)(C)CC(C)(C)NCC(O)COc1ccc2c(c1)CCC2 (stereo unspecified),outcome,[1],inactive
same,outcome,[2],inactive
same,outcome,[3],inactive
same,outcome,[4],inactive
same,inhibition,[5],100% (active)
same,outcome,[6],inactive
same,outcome,[7],inactive
same,outcome,[8],inactive
same,outcome,[9],inactive
same,outcome,[10],inactive
same,outcome,[11],inactive
same,outcome,[12],inactive
same,outcome,[13],inactive
same,outcome,[14],inactive
same,outcome,[15],inactive
same,outcome,[16],inactive
Oc1ccc(-c2csc(-c3ccccc3)n2)cc1O,outcome,[1],inactive
same,outcome,[2],inactive
same,outcome,[3],inactive
same,outcome,[4],inactive
same,inhibition,[5],80% (active)
same,outcome,[6],inactive
same,outcome,[7],inactive
same,outcome,[8],inactive
same,outcome,[9],inactive
same,outcome,[10],inactive
same,outcome,[11],inactive
same,outcome,[12],inactive
same,outcome,[13],inactive
same,outcome,[14],inactive
same,outcome,[15],inactive
same,outcome,[16],inactive
Cc1cc(C)nc(NC(N)=NC2CCCCC2)n1,outcome,[1],inactive
same,outcome,[2],inactive
same,outcome,[3],inactive
same,outcome,[4],inactive
same,inhibition,[5],92% (active)
same,inhibition,[6],43% (active)
same,outcome,[7],inactive
same,outcome,[8],inactive
same,outcome,[9],inactive
same,outcome,[10],inactive
same,outcome,[11],inactive
same,outcome,[12],inactive
same,inhibition,[13],21.9% (active)
same,outcome,[14],inactive
same,outcome,[15],inactive
same,outcome,[16],inactive
CCOC(=O)C1(CCOc2ccccc2)CCN(Cc2cccn2-c2ncccn2)CC1,outcome,[1],inactive
same,outcome,[2],inactive
same,outcome,[3],inactive
same,outcome,[4],inactive
same,inhibition,[5],86% (active)
same,inhibition,[6],43% (active)
same,outcome,[7],inactive
same,outcome,[8],inactive
same,inhibition,[9],52.5% (active)
same,outcome,[10],inactive
same,outcome,[11],inactive
same,outcome,[12],inactive
same,outcome,[13],inactive
same,outcome,[14],inactive
same,outcome,[15],inactive
same,outcome,[16],inactive
CSc1nc(N2CCOCC2)c2c3c(sc2n1)CCCC3,outcome,[1],inactive
same,outcome,[2],inactive
same,outcome,[3],inactive
same,outcome,[4],inactive
same,inhibition,[5],75% (active)
same,outcome,[6],inactive
same,outcome,[7],inactive
same,outcome,[8],inactive
same,outcome,[9],inactive
same,outcome,[10],inactive
same,outcome,[11],inactive
same,outcome,[12],inactive
same,inhibition,[13],37.5% (active)
same,outcome,[14],inactive
same,outcome,[15],inactive
same,outcome,[16],inactive
CCn1cc(CN2CCCC(CO)(Cc3cccc(Cl)c3)C2)cn1 (stereo unspecified),outcome,[1],inactive
same,outcome,[2],inactive
same,outcome,[3],inactive
same,outcome,[4],inactive
same,inhibition,[5],94% (active)
same,outcome,[6],inactive
same,outcome,[7],inactive
same,outcome,[8],inactive
same,outcome,[9],inactive
same,outcome,[10],inactive
same,outcome,[11],inactive
same,outcome,[12],inactive
same,inhibition,[13],38.8% (active)
same,outcome,[14],inactive
same,outcome,[15],inactive
same,outcome,[16],inactive
N=c1sccn1CC(=O)Nc1ccccc1Oc1ccccc1,outcome,[1],inactive
same,outcome,[2],inactive
same,outcome,[3],inactive
same,outcome,[4],inactive
same,inhibition,[5],92% (active)
same,inhibition,[6],48% (active)
same,outcome,[7],inactive
same,outcome,[8],inactive
same,inhibition,[9],48% (active)
same,outcome,[10],inactive
same,outcome,[11],inactive
same,outcome,[12],inactive
same,inhibition,[13],34.6% (active)
same,outcome,[14],inactive
same,outcome,[15],inactive
same,outcome,[16],inactive
CN(Cc1ccccc1)C(=O)CSc1nnc(-c2ccco2)n1-c1ccccc1,outcome,[1],inactive
same,outcome,[2],inactive
same,outcome,[3],inactive
same,outcome,[4],inactive
same,inhibition,[5],71% (active)
same,inhibition,[6],43% (active)
same,outcome,[7],inactive
same,outcome,[8],inactive
same,outcome,[9],inactive
same,outcome,[10],inactive
same,outcome,[11],inactive
same,outcome,[12],inactive
same,outcome,[13],inactive
same,outcome,[14],inactive
same,outcome,[15],inactive
same,outcome,[16],inactive
Cc1cccc(/C=N/NC(=O)c2cccc(Cl)c2)n1,outcome,[1],inactive
same,outcome,[2],inactive
same,outcome,[3],inactive
same,potentiation,[4],79% (active)
same,outcome,[5],inactive
same,outcome,[6],inactive
same,outcome,[7],inactive
same,outcome,[17],inactive
same,outcome,[9],inactive
same,outcome,[10],inactive
same,outcome,[11],inactive
same,outcome,[12],inactive
same,outcome,[13],inactive
same,potentiation,[14],83.4% (active)
same,outcome,[15],inactive
same,outcome,[16],inactive
Cc1ccc(OCC(=O)NNC(=S)NC(=O)c2ccc(Br)o2)c(C)c1,outcome,[1],inactive
same,outcome,[2],inactive
same,outcome,[3],inactive
same,outcome,[4],inactive
same,inhibition,[5],65% (active)
same,outcome,[6],inactive
same,outcome,[7],inactive
same,outcome,[8],inactive
same,outcome,[9],inactive
same,outcome,[10],inactive
same,outcome,[11],inactive
same,activation,[12],18.1% (active)
same,inhibition,[13],21.6% (active)
same,outcome,[14],inactive
same,outcome,[15],inactive
same,outcome,[16],inactive
same,activation,[18],198% (active)
same,potentiation,[19],106% (active)
same,potentiation,[20],328% (active)
CC(C1CC2CCC1C2)n1c(-c2cccs2)n[nH]c1=S (stereo unspecified),outcome,[1],inactive
same,outcome,[2],inactive
same,outcome,[3],inactive
same,outcome,[4],inactive
same,inhibition,[5],54% (active)
same,outcome,[6],inactive
same,outcome,[7],inactive
same,outcome,[8],inactive
same,outcome,[9],inactive
same,outcome,[10],inactive
same,outcome,[11],inactive
same,outcome,[12],inactive
same,inhibition,[13],34% (active)
same,outcome,[14],inactive
same,outcome,[15],inactive
same,outcome,[16],inactive
same,outcome,[18],inactive
same,potentiation,[19],48% (active)
same,potentiation,[20],148% (active)
O=C(Nc1ccccc1)C1=C[C@H](C2CCCCC2)C[C@H](OCc2ccc(CO)cc2)O1,outcome,[1],inactive
same,outcome,[2],inactive
same,outcome,[3],inactive
same,potentiation,[4],85% (active)
same,outcome,[5],inactive
same,outcome,[6],inactive
same,outcome,[7],inactive
same,outcome,[17],inactive
same,outcome,[9],inactive
same,outcome,[10],inactive
same,outcome,[11],inactive
same,outcome,[12],inactive
same,outcome,[13],inactive
same,potentiation,[14],124% (active)
same,outcome,[15],inactive
same,outcome,[16],inactive
Cc1ccc(-c2c[n+](Cc3cccc(Cl)c3)c3n2CCC3)cc1,outcome,[1],inactive
same,outcome,[2],inactive
same,outcome,[3],inactive
same,outcome,[4],inactive
same,inhibition,[5],93% (active)
same,inhibition,[6],76% (active)
same,outcome,[7],inactive
same,outcome,[8],inactive
same,outcome,[9],inactive
same,outcome,[10],inactive
same,outcome,[11],inactive
same,outcome,[12],inactive
same,inhibition,[13],14.8% (active)
same,outcome,[14],inactive
same,outcome,[15],inactive
same,outcome,[16],inactive
